From the supplement of paper PMC3842684 come the findings set out here.

Each structure is given as a SMILES string.

One assay relates to P. falciparum NF54-pfs16-GFP late (IV-V) stage gametocytes. As to the kind of experiment: relative % inhibition of viable gametocyte number; higher = more gametocytocidal. Particulars: 0.5 µM; stage: late (IV-V) gametocyte; incubation 72 h. In a few lines: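 Compound was tested in duplicate at 5 or 0.5 µM on magnet-isolated NF54 pfs16-GFP gametocytes, taken either early (I/IIa, day 2) or late (day 8) and plated at 10% parasitaemia, 0.1% haematocrit. Incubation ran 72 h at 37°C, 5% CO2, 5% O2, followed by overnight MitoTracker Red staining and confocal imaging. Relative inhibition, based on counts of elongated GFP objects with above-cut-off MitoTracker signal, was normalised to in-plate vehicle and positive-control wells.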
As to `O=C(Nc1ccc(Br)cc1)Nc1cccc(Cl)c1`, the relative % inhibition is -8.75%.

In the case of `O=C1c2ccccc2-c2nnc(-c3ccc(Br)cc3)cc21`, the relative % inhibition stood at 75.4%.

As to `COc1ccccc1N=C1C(=O)c2ccccc2C(O)=C1N1CCCCC1`, the relative % inhibition was -11.2%.

Consider `CC(C)CCNCC(O)Cn1c2ccccc2c2ccccc21` (stereo not drawn), for which the relative % inhibition stood at 19%.

Consider `CCCCCCC(O)(c1ccc(F)cc1)C(CN1CCOCC1)c1ccccc1` (stereo not drawn), for which the relative % inhibition is 8.28%.

Consider `CCOC(=O)C1=C(c2ccccc2)N=c2sc(=Cc3cc(C)n(-c4ccc(F)cc4)c3C)c(=O)n2C1c1cccc(OC)c1OC` (stereo not drawn), for which the relative % inhibition was found to be 50.5%.

As to `CN(C)c1ccc(-c2nc3cc(N)ccc3[nH]2)cc1`, the relative % inhibition was -13.1%.

With `CCCc1c(C)nc2ccccc2c1O`, the relative % inhibition was determined as 56.5%.

Take `CCN(CC)CCCNc1nc(-c2ccc(Cl)cc2)nc2ccccc12`: the relative % inhibition stood at 13.1%.

With `Cc1ccc(Nc2nc(-c3ccccn3)cs2)cc1`, the relative % inhibition came out at 95.4%.

The assay is the same for the next values; noted with them: 5 µM; stage: late (IV-V) gametocyte; incubation 72 h.
Turning to `COc1ccc(C2Sc3ccccc3N=C3C2=C(O)c2ccccc23)cc1` (stereo not drawn), the relative % inhibition is 51.1%.

In the case of `COc1ccccc1CNC(=O)C1c2ccccc2C(=O)N(CC(C)C)C1c1cccs1` (stereo not drawn), the relative % inhibition is -4.52%.

As to `CCC(C)NCC(O)(c1ccc(Cl)cc1)c1ccc(Cl)cc1` (stereo not drawn), the relative % inhibition stood at 58.3%.

`CC(C)(C)c1ccc(C(=O)Nc2c3c(nn2-c2cccc(Cl)c2)CSC3)cc1`: the relative % inhibition stood at 8.85%.

Regarding `COc1ccc(-c2c(C)nn3c(N)c(C#N)cnc23)cc1OC`, the relative % inhibition is 108%.

Consider `COc1ccc(CCNC(=O)c2cc(S(=O)(=O)N3CC(C)CC(C)C3)ccc2Sc2ccc(F)cc2)cc1OC` (stereo not drawn), for which the relative % inhibition was determined as 20.1%.

For the molecule `COc1ccc(N2CCN(C(CNC(=O)CC(C)(C)C)c3ccc4c(c3)OCO4)CC2)cc1` (stereo not drawn), the relative % inhibition was determined as 25.6%.

`CCCCc1c(CCC)c(=N)c2ccccc2n1C`: the relative % inhibition is -17.8%.

For the molecule `Cc1cc(Nc2cccc(F)c2)nc(NCc2ccccc2)n1`, the relative % inhibition came out at 34.6%.

Regarding `Cc1ccnc(NC(c2cccc(OCc3ccccc3)c2)c2ccc3cccnc3c2O)c1` (stereo not drawn), the relative % inhibition worked out at 57.2%.

In the case of `CCN(CC)c1cc(C)c2cc(NC(=O)c3cccc(OC)c3)ccc2n1`, the relative % inhibition worked out at 86.7%.

On to `CC(C)=CCN1CCC(C(=O)Nc2ccc(-c3nc4ccccc4[nH]3)cc2)CC1`, for which the relative % inhibition is -15.7%.

As for `Oc1c(CN2CCN(c3ccccc3F)CC2)cc(Br)c2cccnc12`, the relative % inhibition worked out at 79.5%.

As to `COc1ccc2c(c1)OC(O)(C(F)(F)C(F)(F)F)CC2=O` (stereo not drawn), the relative % inhibition was found to be 10.1%.

Consider `COc1ccc(Nc2cc(C)nc(NCc3ccccc3)n2)cc1`, for which the relative % inhibition came to 36%.

On to `COc1cccc(Nc2nc(N)c3ccccc3n2)c1`, for which the relative % inhibition was determined as 1.59%.

`CCCCCn1c(=N)n(CC(O)COc2cccc(C)c2)c2ccccc21` (stereo not drawn): the relative % inhibition amounted to 56%.

In the case of `CCOc1ccc2nc(C)cc(Nc3ccc(Br)cc3)c2c1`, the relative % inhibition worked out at 57.1%.

For `Cc1cccc(N2C(=O)C3C(C2=O)C2(c4ccccc4)C(=O)C3(c3ccccc3)C(c3ccc4c(c3)OCO4)=C2c2ccc3c(c2)OCO3)c1` (stereo not drawn), the relative % inhibition is 10.9%.

For the molecule `COc1ccccc1N1C(=N)SC(=Cc2ccc(OCc3ccccc3F)cc2)C1=O`, the relative % inhibition stood at 69.4%.

In the case of `Oc1c2c(nc3cc(-c4ccccc4)nn13)CCCC2`, the relative % inhibition worked out at 57.1%.

Turning to `CC(=O)Nc1nnc(SCc2c(C)cc(C(C)(C)C)cc2C)s1`, the relative % inhibition came out at 60.7%.

Take `CCOc1ccccc1CNC(=O)C1c2ccccc2C(=O)N(CC(C)C)C1c1cccs1` (stereo not drawn): the relative % inhibition was -12.6%.

On to `CCN(CC)CCn1c(=N)n(CC(O)c2ccc(Cl)c(Cl)c2)c2ccccc21` (stereo not drawn), for which the relative % inhibition was 89.4%.

With `CCN(CC)CCNc1ncnc2c1[nH]c1ccc(Cl)cc12`, the relative % inhibition came out at 24.8%.

Take `O=C(CSc1ccc2nnc(-c3cccc(F)c3)n2n1)Nc1ccc2c(c1)OCO2`: the relative % inhibition came out at 32.1%.

`Cc1cc(C)cc(Nc2cc(C)nc3nc(C(F)(F)F)nn23)c1`: the relative % inhibition is -1.16%.

As for `O=C(O)C1Cc2c([nH]c3ccccc23)C(c2ccc(Cl)cc2Cl)N1` (stereo not drawn), the relative % inhibition is 1.16%.

In the case of `O=C(Nc1ccc(Br)cc1)Nc1cccc(Cl)c1`, the relative % inhibition is -6.59%.

Turning to `O=C1c2ccccc2-c2nnc(-c3ccc(Br)cc3)cc21`, the relative % inhibition came to 88.5%.

Consider `COc1ccccc1N=C1C(=O)c2ccccc2C(O)=C1N1CCCCC1`, for which the relative % inhibition was 10.5%.

Consider `CC(C)CCNCC(O)Cn1c2ccccc2c2ccccc21` (stereo not drawn), for which the relative % inhibition came to 82.9%.

As to `CCCCCCC(O)(c1ccc(F)cc1)C(CN1CCOCC1)c1ccccc1` (stereo not drawn), the relative % inhibition came out at 33.1%.

Regarding `CCOC(=O)C1=C(c2ccccc2)N=c2sc(=Cc3cc(C)n(-c4ccc(F)cc4)c3C)c(=O)n2C1c1cccc(OC)c1OC` (stereo not drawn), the relative % inhibition was 59.1%.

`CN(C)c1ccc(-c2nc3cc(N)ccc3[nH]2)cc1`: the relative % inhibition was -10.8%.

As for `CCCc1c(C)nc2ccccc2c1O`, the relative % inhibition turned out to be 72.3%.

On to `CCN(CC)CCCNc1nc(-c2ccc(Cl)cc2)nc2ccccc12`, for which the relative % inhibition stood at 23.5%.

On to `Cc1ccc(Nc2nc(-c3ccccn3)cs2)cc1`, for which the relative % inhibition worked out at 98.4%.
